# Measurements published in PubChem BioAssay (EPA / NIEHS).
# Inconclusive results are not listed. Activity calls are given as the source filed them. The calls were made as follows: active = hit-call score of the fitted dose curve at least 0.9, where 1 is the maximum; inconclusive = response in the unintended direction; inactive = score below 0.9.
# Read-out: xenobiotic metabolism (CYP2C9), CYP2C9 (gene 1559)
# Test: CLD_CYP2C9_6hr: CellzDirect (CLD) Gene Expression Assay for xenobiotic metabolism (CYP2C9) at 6 hours (AID 2283664)
# Method: CLD_6hr is a cell-based, multiplexed-readout assay that uses hepatocyte, a human liver primary cell, with measurements taken at 6 hours after chemical dosing in a 96-well plate.CLD_CYP2C9_6hr is one of 16 assay component(s) measured or calculated from the CLD_6hr assay. It is designed to make measurements of mRNA induction, a form of inducible reporter, as detected with chemiluminescence signals by Quantitative Nuclease Protection Assay (qNPA) technology.Data from the assay component CLD_CYP2C9_6hr was analyzed at the endpoint, CLD_CYP2C9_6hr, in the positive analysis fitting direction relative to DMSO as the negative control and baseline of activity. Using a type of inducible reporter, gain-of-signal activity can be used to understand changes in the reporter gene as they relate to the gene CYP2C9. Furthermore, this assay endpoint can be referred to as a primary readout. To generalize the intended target to other relatable targets, this assay endpoint is annotated to the cyp intended target family, where subfamily is xenobiotic metabolism.
# Human hepatocyte cultures were treated daily for two consecutive days with fresh dosing solutions containing appropriate concentrations of the 320 ToxCast chemicals (chemical identities were blinded to CellzDirect and other ToxCast collaborators), vehicle control (0.2% DMSO), and positive control inducers as summarized in Table 1. Due to the large number of treatment groups and chemicals examined, the ToxCast chemicals were divided into two groups (spanning two independent cultures of hepatocytes from separate donor preparations (Hu778: ToxCast plates 1 and 2; Hu776: ToxCast plates 3 and 4). Each preparation of human hepatocyte cultures was treated with respective vehicle control, medium only control, set of six positive controls/reference chemicals for the five hepatic receptor pathways, and a subset of eight of the ToxCast chemicals (indoxacarb, pyrithiobac-sodium, norflurazon, cyhalofop-butyl, methomyl, thiram, acetochlor, and propiconazole). These replicate data, coupled with internal replicates designed within the blinded ToxCast chemical library, provided additional data to evaluate interindividual differences between hepatocyte preparations and their potential impact on chemical profiles.Cell morphology and integrity were evaluated using phase-contrast microscopy as an indicator of hepatocyte cell health (Tyson & Green, 1987). Cultures for each treatment group (i.e., media, vehicle [0.2% DMSO], positive control inducers [multiple concentrations], and the ToxCast chemicals [multiple concentrations]) were observed and cell morphology was assessed relative to vehicle control cultures at each harvest time point (0, 6, 24, or 48 h). […] Images were evaluated at the conclusion of the study to assess changes in cell integrity and account for the effects of chemical exposure on uncharacteristic changes in concentration-dependent gene expression profiles. The results from these determinations of apparent cytotoxicity were annotated (yes/no) alongside the corresponding qNPA data for reference.At the conclusion of each treatment period, hepatocyte cultures (96-well) were washed with 1 volume of HBSS, lysed by addition of 25 ul ArrayPlate lysis buffer (HTG, Tucson, AZ), and 70 ul/well of Denaturation Oil, denatured by incubation at 95C for 10 min, and frozen at approximately -70C until analysis by nuclease protection assay (qNPA) (Roberts et al., 2007). For qNPA analysis, cell lysates were thawed at 50C for approximately 30 min, qNPA probes were added, and samples were incubated at 95C for 10 min to begin the detection process by denaturing the target RNA, dissociating the duplexes and secondary structure hybridization. At the conclusion of the hybridization period, S1 nuclease reagent was added to each sample to digest all nonprotected nucleotides at 50C for 60-90 min. […]
row,Structure (SMILES),outcome
1,Cc1ccn2nc(S(=O)(=O)Nc3c(F)cccc3F)nc2n1,inactive
2,CNC(=O)ON=C(SC)C(=O)N(C)C,inactive
3,CC(=NC#N)N(C)Cc1ccc(Cl)nc1,inactive
4,Nc1nc(N)nc(NC2CC2)n1,inactive
5,CC(C)N(C(=O)SCC(Cl)=C(Cl)Cl)C(C)C,inactive
6,CCCCOC(=O)c1ccccc1C(=O)O,inactive
7,O=[N+]([O-])c1cc(C(F)(F)F)c(Cl)c([N+](=O)[O-])c1Nc1ncc(C(F)(F)F)cc1Cl,inactive
8,CCOP(=O)(OCC)Oc1cc(C)nc(C(C)C)n1,inactive
9,CCNc1nc(Cl)nc(NC(C)(C)C#N)n1,inactive
10,Nc1c(Cl)cc([N+](=O)[O-])cc1Cl,inactive
11,CSc1nc(NC(C)C)nc(NC(C)C)n1,inactive
12,CSC1=N[C@@](C)(c2ccccc2)C(=O)N1Nc1ccccc1,inactive
13,CON=C(C(=O)OC)c1ccccc1CON=C(C)c1cccc(C(F)(F)F)c1,inactive
14,CN1COCN(Cc2cnc(Cl)s2)C1=N[N+](=O)[O-],inactive
15,COP(=O)(OC)SCn1c(=O)oc2cc(Cl)cnc21,inactive
16,CCc1cccc(CC)c1N(COC)C(=O)CCl,inactive
17,CC(C)=CC1C(C(=O)OCN2C(=O)C3=C(CCCC3)C2=O)C1(C)C (stereo not drawn),inactive

row,Structure (SMILES),outcome
1,O=c1ccc(=O)[nH][nH]1,inactive
2,CCC(CC)Nc1c([N+](=O)[O-])cc(C)c(C)c1[N+](=O)[O-],inactive
3,CCOP(=S)(OCC)Oc1ccc2c(C)c(Cl)c(=O)oc2c1,inactive
4,CSc1nnc(C(C)(C)C)c(=O)n1N,inactive
5,COc1cccc(C(=O)NN(C(=O)c2cc(C)cc(C)c2)C(C)(C)C)c1C,inactive
6,O=C(O)c1cc(Oc2ccc(C(F)(F)F)cc2Cl)ccc1[N+](=O)[O-],inactive
7,N#CSCSC#N,inactive
8,CCCSP(=O)(OCC)SCCC,inactive
9,CC[C@H](C)[C@H]1O[C@]2(C=C[C@@H]1C)C[C@@H]1C[C@@H](C/C=C(\C)[C@@H](O[C@H]3C[C@H](OC)[C@@H](O[C@H]4C[C@H](OC)[C@@H](NC)[C@H](C)O4)[C@H](C)O3)[C@@H](C)/C=C/C=C3\CO[C@@H]4[C@H](O)C(C)=C[C@@H](C(=O)O1)[C@]34O)O2,inactive
10,C=C(C)[C@H]1Cc2c(ccc3c2O[C@@H]2COc4cc(OC)c(OC)cc4[C@@H]2C3=O)O1,inactive
11,COc1cc(OC)nc(Sc2cccc(Cl)c2C(=O)O)n1,inactive
12,CCCCSP(=O)(SCCCC)SCCCC,inactive
13,CCOP(=S)(OCC)OC(Cl)C(Cl)(Cl)Cl (stereo not drawn),inactive
14,CC(C1CC1)C(O)(Cn1cncn1)c1ccc(Cl)cc1 (stereo not drawn),inactive
15,COP(=O)(NC(C)=O)SC (stereo not drawn),inactive
16,CCOC(=O)COc1cc(-c2nn(C)c(OC(F)F)c2Cl)c(F)cc1Cl,inactive
